Compound activity (PubChem BioAssay)
HEK cytotox = HEK 293 cell cytotoxicity. HEK 293 viability, ATP luminescence (CellTiter-Glo), 48-72 h. Potency, µM (titrated, usually from 115 µM), actives largely listed as inhibitors. 94,000 tested, 6.6% active. AID 1345083; further: nearly all actives have a fitted effect of over 60% in size
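HEK 293 cells seeded at 250 cells/well were exposed to compound for 48 or 72 hr at 37 degree Celsius. Viability taken as ATP content by CellTiter-Glo luminescence.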
FLuc inh = Photinus pyralis luciferase inhibition | P08659 | purified P. pyralis luciferase, luminescence, biochemical | Potency, µM (doses to about 115 µM), usual class: inhibitors | 76,000 tested, 2.5% active; further: nearly all actives have a fitted effect of over 65% in size
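Biochemical qHTS: compound (6-point titration) added to 10uM D-luciferin plus 10uM ATP in Tris acetate pH 7.5 buffer with Mg, Tween-20 and BSA, then purified enzyme at 10nM; light output imaged.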
hNpr1 antagonist = blocks ANP-stimulated signaling of human Npr1 receptor. HEK293 hNpr1 GloSensor cGMP, ANP-stimulated luminescence. Potency, µM (doses to about 46.3 µM), usual class: inhibitors. 76,000 tested, 1.6% active. AID 1347048; calls by dose curve; further: nearly all actives have a fitted effect of over 60% in size
Target sequence (P16066 whole entry, looked up): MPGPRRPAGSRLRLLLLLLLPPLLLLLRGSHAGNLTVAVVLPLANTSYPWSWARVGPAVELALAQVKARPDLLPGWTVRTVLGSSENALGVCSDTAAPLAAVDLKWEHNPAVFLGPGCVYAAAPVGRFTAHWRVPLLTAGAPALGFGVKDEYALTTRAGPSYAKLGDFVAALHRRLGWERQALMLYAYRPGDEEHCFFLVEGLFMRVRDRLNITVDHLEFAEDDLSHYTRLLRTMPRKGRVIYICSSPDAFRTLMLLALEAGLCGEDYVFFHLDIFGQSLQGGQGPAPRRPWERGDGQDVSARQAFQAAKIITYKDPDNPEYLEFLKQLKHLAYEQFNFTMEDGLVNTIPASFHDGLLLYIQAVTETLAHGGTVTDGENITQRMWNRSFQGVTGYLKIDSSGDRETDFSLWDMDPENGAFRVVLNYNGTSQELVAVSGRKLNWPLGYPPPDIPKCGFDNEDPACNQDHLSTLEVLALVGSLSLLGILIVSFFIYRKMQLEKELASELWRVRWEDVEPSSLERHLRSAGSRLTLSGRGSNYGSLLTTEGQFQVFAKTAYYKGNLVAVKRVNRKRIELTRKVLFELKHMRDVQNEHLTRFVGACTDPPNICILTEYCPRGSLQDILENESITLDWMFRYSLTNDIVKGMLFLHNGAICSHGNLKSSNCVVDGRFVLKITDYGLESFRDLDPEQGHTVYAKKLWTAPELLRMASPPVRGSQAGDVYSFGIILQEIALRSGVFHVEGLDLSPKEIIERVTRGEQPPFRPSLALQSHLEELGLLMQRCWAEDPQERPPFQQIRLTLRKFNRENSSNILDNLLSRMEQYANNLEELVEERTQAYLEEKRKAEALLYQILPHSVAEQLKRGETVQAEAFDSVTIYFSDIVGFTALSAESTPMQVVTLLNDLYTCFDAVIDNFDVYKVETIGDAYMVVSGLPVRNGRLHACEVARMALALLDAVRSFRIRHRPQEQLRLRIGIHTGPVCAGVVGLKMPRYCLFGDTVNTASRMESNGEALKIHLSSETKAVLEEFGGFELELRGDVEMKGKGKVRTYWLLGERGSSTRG
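HEK293 cells stably expressing human Npr1 and cGMP GloSensor pGS-40F, loaded 2 h with 2% GloSensor reagent, given compound 30 min at room temperature. Luminescence read before and 20 min after 0.1 nM hNppA.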
GPT2 inhibitor = blocks human glutamate pyruvate transaminase 2 | Potency, µM (doses to about 57.7 µM), actives largely listed as inhibitors | Recombinant GPT2, coupled pyruvate oxidase/HRP Amplex Red fluorescence | Q8TD30 | 100,000 tested, 0.25% active | AID 1671188; further: nearly all actives have a fitted effect of over 60% in size
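Inhibition is scored from Amplex Red fluorescence generated when pyruvate oxidase and HRP act on pyruvate released by GPT2. Reactions contain 10ng/uL enzyme, 250uM a-KG and 2mM L-alanine and run 30 min at room temperature.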
NIH3T3 tox = kills NIH 3T3 cells; Potency, µM (top dose mostly 96.7 µM), actives largely listed as inhibitors; 94,000 tested, 4.3% active; NIH 3T3 viability, CellTiter-Glo ATP luminescence, 48-72 h; further: nearly all actives have a fitted effect of over 55% in size
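Cytotoxicity is measured as loss of cellular ATP: NIH 3T3 cells (400/well) are exposed to compound for 48 or 72 hr at 37 °C, then CellTiter-Glo luminescence is imaged after 10 min at room temperature.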
Of the large screens only hits and unclear results are named; the others gave an inactive call; ! = a repeat was not active. In the library only some 10% were active in any assay of this set; here they are far more common. Unless noted, the call rests on the fitted dose curve; in most records, active means well fitted curve in the direction sought with a large enough effect; inconclusive means small, poorly fitted or top-dose-only effect, or another doubt; inactive means no such curve, though single readings can be large; an effect the other way counts as inactive or inconclusive.

O=C(c1ccc(Cl)cc1)N1CCOCC12CCN(CCc1ccccc1)CC2	HEK cytotox inconclusive, NIH3T3 tox inconclusive
COCCN1Cc2ccc(NCC(C)C)nc2C(C)(C(=O)Nc2cccc(F)c2)C1 (stereo not given)	HEK cytotox 45µM, NIH3T3 tox 25µM
CN1C[C@H](C(=O)Nc2cccc(F)c2)C[C@H]1c1cccc(C(F)(F)F)c1	HEK cytotox 63.1µM, NIH3T3 tox 50.1µM
CC(=O)N1CCN(c2nccc(Nc3ccccc3Cl)n2)CC1	none (no result: FLuc inh, hNpr1 antagonist)
CC(=O)N(C)CCc1noc(C2CN(Cc3c(F)cccc3Cl)C2)n1	HEK cytotox 40µM, NIH3T3 tox inconclusive
CCN1c2cc(C(=O)Nc3ccc(C(=O)OC)cc3)ccc2C(=O)N2CCCCCC21 (stereo not given)	HEK cytotox 45µM, NIH3T3 tox inconclusive
O=C(CN1C(=O)NC(c2ccccc2Cl)C2=C1COC2=O)Nc1cccc(F)c1 (stereo not given)	HEK cytotox inconclusive, FLuc inh inconclusive
CC(=O)NCC(=O)N1Cc2ccccc2CC2(CCCN(CC3CCOCC3)C2)C1 (stereo not given)	none (no result: FLuc inh, hNpr1 antagonist)
COc1ccccc1C(=O)NC1CCN(Cc2cccc(-c3cccs3)c2)CC1	HEK cytotox 22µM!, NIH3T3 tox 32µM! (no result: FLuc inh, hNpr1 antagonist)
COc1ccc(CN2CCC3(C2)C(=O)N(C)c2ccccc23)cc1 (stereo not given)	HEK cytotox inconclusive, NIH3T3 tox inconclusive
O=C(Cn1ccn2nc(-c3ccccc3)c(CO)c2c1=O)Nc1cccc(Br)c1	HEK cytotox inconclusive
O=C(NCc1ccccc1F)c1noc(-c2ccc3c(c2)OCO3)n1	FLuc inh 31.6µM, NIH3T3 tox inconclusive
COCCn1ccc2c(C3=CCOCC3)nc(-c3cccc(N4CCOCC4)c3)cc21	HEK cytotox inconclusive, NIH3T3 tox 45µM
Cn1c(CN2CCOC[C@H]2c2ncc(-c3ccc(Cl)s3)[nH]2)nc2ccccc21	HEK cytotox inconclusive, hNpr1 antagonist inconclusive, NIH3T3 tox 89µM
Cn1c([C@H]2CCN(Cc3ccccc3)C2)nc2ccccc21	HEK cytotox inconclusive, NIH3T3 tox inconclusive
COc1ccc(Cl)cc1NC(=O)CN1C(=O)NC2(CCC(C)CC2)C1=O (stereo not given)	HEK cytotox inconclusive, NIH3T3 tox inconclusive
O=C1NC2(CCN(CC3CCCCC3)C2)Oc2ccccc21 (stereo not given)	HEK cytotox 63µM, NIH3T3 tox inconclusive
c1coc(CN2CCC(NC3CCCN(c4nc5ccccc5s4)C3)CC2)c1 (stereo not given)	HEK cytotox inconclusive, NIH3T3 tox inconclusive
O=C(c1ccc(Cl)nc1)N1CCCC(c2nn(-c3ccccc3)c(=O)[nH]2)C1 (stereo not given)	none
O=C(CCCc1ccccc1)NC1CCN(C(=O)N2CC3CC(C2)[C@H]2CCCC(=O)N2C3)CC1 (stereo not given in full)	none
O=C1COc2ccc(-c3ccc(F)c(Cl)c3)nc2CN1Cc1nc2ccccc2s1	HEK cytotox 50µM, NIH3T3 tox inconclusive
Cc1c(CN(C)Cc2cccc(C(=O)Nc3ccc(C#N)cc3)c2)cnn1C	HEK cytotox 50µM
COc1ccc(Cl)cc1NC(=O)[C@@H]1COCC(=O)N1Cc1ccc(OC)c(OC)c1	HEK cytotox inconclusive
O=C(NC1CCCC1)N1CC(Oc2ccccc2-c2nc(-c3ccccc3)no2)C1	HEK cytotox inconclusive, NIH3T3 tox 32µM
CC1(COc2ccccc2)COc2ccc(C(=O)N3CCN(c4ccccn4)CC3)cc2N1 (stereo not given)	HEK cytotox inconclusive, NIH3T3 tox inconclusive
COc1ccccc1-c1cnc(NC(=O)c2cccnc2)c2c1CCO2	NIH3T3 tox inconclusive
CN(C)C(=O)c1nc2cccnc2n(C2CC2)c1=O	none (no result: FLuc inh, hNpr1 antagonist)
COc1ccc2[nH]c(C[C@@H]3C[C@@H](C(C)C)[C@H](CN)C=C3C)nc2n1	HEK cytotox inconclusive, hNpr1 antagonist inconclusive, NIH3T3 tox inconclusive
CC1=C[C@@H](CNC(=O)c2ccncc2)[C@H](C(C)C)C[C@H]1CC(=O)N1CCCC1	FLuc inh inconclusive
O=C(CN1C(=O)NC(c2ccc(Cl)cc2)C2=C1COC2=O)Nc1cccc(F)c1 (stereo not given)	HEK cytotox 45µM, NIH3T3 tox 28µM
CCCN1C(=O)CCc2cc(NC(=O)c3ccc(C)s3)ccc21	HEK cytotox 35µM, FLuc inh inconclusive, NIH3T3 tox inconclusive
CCn1nc(C)c(-c2cc(C(=O)NCCc3noc(COC)n3)no2)c1C	HEK cytotox inconclusive, NIH3T3 tox inconclusive
CCc1ccc(NC(=O)Cn2c(C)ccc(NS(=O)(=O)c3ccc(C)cc3)c2=O)cc1	none
COc1cccc(-c2ccc(CN3CCCC3C(=O)NCC(F)F)cc2)c1 (stereo not given)	HEK cytotox inconclusive, NIH3T3 tox inconclusive (no result: FLuc inh, hNpr1 antagonist)
O=C(Nc1cnc(-c2ccccc2)nc1)c1ccc(F)c(F)c1	none
O=C1CC(c2noc(Cc3ccc(Cl)cc3)n2)CN1C1CCCCC1 (stereo not given)	HEK cytotox 71µM, GPT2 inhibitor inconclusive, NIH3T3 tox inconclusive
CC(C)NC(=O)NC1CC2(CCN(C(=O)C3CCN(C)CC3)CC2)c2ccccc21 (stereo not given)	none (no result: FLuc inh, hNpr1 antagonist)
OC(c1cccc(C(F)(F)F)c1)c1nc(Nc2cccc(Cl)c2)n[nH]1 (stereo not given)	HEK cytotox 63.1µM, hNpr1 antagonist inconclusive, NIH3T3 tox 50.1µM
CC(C)NC(=O)c1nc(-c2ccc(F)cc2)c2ccccn12	HEK cytotox inconclusive, NIH3T3 tox inconclusive
CN1c2cc(C(=O)Nc3ccc(Oc4ccccc4)cc3)ccc2C(=O)N2CCCCC21 (stereo not given)	HEK cytotox inconclusive, FLuc inh 50µM, hNpr1 antagonist inconclusive, NIH3T3 tox inconclusive
CC(C)CNc1ccc2c(n1)C(C)(C(=O)NCc1cccnc1)CN(Cc1ccccc1)C2 (stereo not given)	HEK cytotox inconclusive, NIH3T3 tox inconclusive
COC(=O)[C@@H]1Cc2c([nH]c3ccccc23)[C@H]2C[C@@H](NCc3cccs3)C[C@@H](c3ccccc3F)N21	HEK cytotox 40µM, NIH3T3 tox inconclusive
COc1ccc(CN2Cc3[nH]nc(-c4cnc(OC)nc4)c3CC2=O)cc1	NIH3T3 tox 8.9µM
OCc1cccc(-c2ccc3ncc(Nc4ccc(OCCN5CCCC5)cc4)n3n2)c1	HEK cytotox 100µM, NIH3T3 tox inconclusive
Cc1nc(N2CCCCC2)n(CC(=O)Nc2cccc(C(F)(F)F)c2)c(=O)c1C	HEK cytotox inconclusive
CCCCn1c(=O)c(C(=O)N2CCN(Cc3ccccc3)CC2)nc2cccnc21	HEK cytotox inconclusive, NIH3T3 tox inconclusive (no result: FLuc inh, hNpr1 antagonist)
CC(=O)Nc1ccc(CN2C(=O)OC3(CCN(Cc4ccc(C(C)C)cc4)CC3)C2(C)c2ccccc2)cc1 (stereo not given)	HEK cytotox inconclusive, NIH3T3 tox 35µM
Cc1cn2nc(C(=O)Nc3ccc4c(c3)OCCO4)cc2c(N2CCSCC2)n1	HEK cytotox inconclusive, FLuc inh 11µM
COc1ccc(C(=O)N2CC(Oc3ccccc3-c3nc(-c4ccccc4)no3)C2)cc1	HEK cytotox 28µM, FLuc inh inconclusive, NIH3T3 tox 32µM
